Data published in PubChem BioAssay.
The source made the active and inactive calls. Unless noted, no rule for the calls is given here.

What was measured:
[1] = A549 cell viability effects, profiling panel, calcein-AM fluorescence, 48 h, basal (AID 1162); conditions: higher = more signal; also: test concentration not given here
[2] = adipocyte viability effects, profiling panel, cell-based, 3T3-L1 adipocytes, calcein-AM fluorescence, 48 h, basal (AID 1163); conditions: 3T3-L1 adipocytes viability, higher = more signal; also: test concentration not given here
[3] = HepG2 cell viability effects, profiling panel, calcein-AM fluorescence, 48 h, basal (AID 1164); conditions: higher = more signal; also: test concentration not given here
[4] = MM1S cell viability effects, profiling panel, calcein-AM fluorescence, 48 h, basal (AID 1165); conditions: higher = more signal;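 also: viability of MM1S multiple myeloma cells under basal unstimulated conditions; test concentration not given here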
[5] = basal RPMI8226 viability, no added stimulus, profiling panel, cell-based, calcein-AM fluorescence, 48 h, PK04 Diversity Set (AID 1166); conditions: RPMI8226 myeloma viability, higher = more signal;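 also: cells grown under basal conditions without added stimulus; test concentration not given here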
[6] = basal HepG2 mitochondrial membrane potential changes, profiling panel, cell-based, JC-1 fluorescence, 24 h, 100 nL compound (AID 1167); conditions: higher = more signal; also: test concentration not given here
[7] = basal 3T3-L1 adipocyte mitochondrial potential changes, profiling panel, cell-based, JC-1 fluorescence, 3T3-L1 adipocytes, 24 h, 100 nL compound (AID 1168); conditions: JC-1 mitochondrial fluorescence, higher = more signal, called active from +8 up or from −8 down; also: test concentration not given here
[8] = basal RPMI8226 mitochondrial membrane potential changes, profiling panel, cell-based, JC-1 fluorescence, 24 h, 100 nL compound (AID 1169); conditions: RPMI8226 myeloma, JC-1 mitochondrial potential fluorescence, higher = more signal; also: test concentration not given here
[9] = basal MM1S mitochondrial membrane potential changes, profiling panel, cell-based, JC-1 fluorescence, 24 h, 100 nL compound (AID 1170); conditions: higher = more signal; also: test concentration not given here
[10] = A549 lung cancer cell viability effects, profiling panel, resazurin fluorescence, 24 h, PK04 Diversity Set (AID 1171); conditions: higher = more signal, called active from +8 up or from −8 down; also: test concentration not given here
[11] = HepG2 liver cancer cell viability effects, profiling panel, resazurin fluorescence, 24 h, PK04 Diversity Set (AID 1172); conditions: higher = more signal; also: test concentration not given here
[12] = basal S. cerevisiae growth modulation, no modifier, primary screen, OD600, strain BY4716, 24 h, basal condition (AID 1173); conditions: OD600, 24 h, higher = more signal, called active from +8 up or from −8 down
[13] = MM1S myeloma cell viability, profiling panel, resazurin fluorescence, basal, 24 h, PK04 Diversity Set (AID 1174); conditions: higher = more signal, called active from +8 up or from −8 down;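 also: MM1S multiple myeloma cell line; test concentration not given here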
[14] = molecular target: Dihydroorotate dehydrogenase (quinone), mitochondrial (Plasmodium falciparum (isolate 3D7)) (UniProt Q08210); experiment: PfDHODH enzyme inhibitors, primary screen, biochemical, C-terminal His tag, absorbance 600 nm (AID 1175); conditions: DCIP absorbance 600 nm, higher = more signal, called active from +8 up or from −8 down;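 also: recombinant parasite enzyme with a five histidine tag at its C terminus; test concentration not given here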
[15] = P. aeruginosa biofilm formation inhibitors, primary screen, strain PAO1, LB-PBS medium, absorbance 600 nm (AID 1176); also: test concentration not given here; conditions: P. aeruginosa PAO1 growth/biofilm, A600, 12 h; higher = more signal
[16] = S. cerevisiae RM11-1a growth modifiers, primary screen, strain RM11-1a, OD600, basal, 24 h (AID 1177); conditions: OD600, 24 h, higher = more signal, called active from +8 up or from −8 down;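 also: cultures grown under basal conditions with no added stressor; test concentration not given here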
[17] = E. coli acrAB mutant growth effects, primary screen, E. coli filamentation inducers, strain DRC39, OD650, 24 h (AID 1178); conditions: higher = more signal, called active from +8 up or from −8 down;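 also: growth measured as culture turbidity by optical density at 650 nm; test concentration not given here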
[18] = E. coli acrAB mutant growth effects, primary screen, E. coli filamentation inducers, strain DRC39, OD650, 48 h (AID 1179);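 also: screen aims at cell division blockers that make cells filament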; conditions: E. coli DRC39 delta-acrAB growth, higher = more signal, called active from +8 up or from −8 down
[19] = RPMI8226 myeloma cell viability, profiling panel, resazurin fluorescence, basal, 24 h, PK04 Diversity Set (AID 1180); conditions: higher = more signal;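 also: RPMI8826 multiple myeloma cell line at 5000 cells per well; test concentration not given here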
[20] = molecular target: E3 ubiquitin-protein ligase XIAP (Homo sapiens) (UniProt P98170); experiment: XIAP binders, primary screen, biophysical, small-molecule microarray, fluorescence 635 nm (AID 1181); conditions: small-molecule microarray binding, higher = more signal;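 also: score merges 667 nm emission and signal to noise over triplicate slides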
Chain of E3 ubiquitin-protein ligase XIAP (Homo sapiens) (P98170 whole entry, looked up): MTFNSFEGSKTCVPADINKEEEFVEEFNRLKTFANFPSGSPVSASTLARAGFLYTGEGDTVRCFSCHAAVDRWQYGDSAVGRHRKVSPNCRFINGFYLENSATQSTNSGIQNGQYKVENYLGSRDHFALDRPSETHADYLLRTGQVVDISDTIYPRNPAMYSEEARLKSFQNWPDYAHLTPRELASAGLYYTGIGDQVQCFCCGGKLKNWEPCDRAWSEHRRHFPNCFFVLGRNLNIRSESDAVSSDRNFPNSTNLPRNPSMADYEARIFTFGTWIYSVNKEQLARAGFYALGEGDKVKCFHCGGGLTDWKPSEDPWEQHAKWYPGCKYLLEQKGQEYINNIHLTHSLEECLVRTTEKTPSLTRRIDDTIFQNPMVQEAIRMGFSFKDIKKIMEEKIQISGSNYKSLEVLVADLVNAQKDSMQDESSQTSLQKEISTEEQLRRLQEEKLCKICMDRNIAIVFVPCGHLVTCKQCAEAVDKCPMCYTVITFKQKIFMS

Chain of Dihydroorotate dehydrogenase (quinone), mitochondrial (Plasmodium falciparum (isolate 3D7)) (Q08210 whole entry, looked up): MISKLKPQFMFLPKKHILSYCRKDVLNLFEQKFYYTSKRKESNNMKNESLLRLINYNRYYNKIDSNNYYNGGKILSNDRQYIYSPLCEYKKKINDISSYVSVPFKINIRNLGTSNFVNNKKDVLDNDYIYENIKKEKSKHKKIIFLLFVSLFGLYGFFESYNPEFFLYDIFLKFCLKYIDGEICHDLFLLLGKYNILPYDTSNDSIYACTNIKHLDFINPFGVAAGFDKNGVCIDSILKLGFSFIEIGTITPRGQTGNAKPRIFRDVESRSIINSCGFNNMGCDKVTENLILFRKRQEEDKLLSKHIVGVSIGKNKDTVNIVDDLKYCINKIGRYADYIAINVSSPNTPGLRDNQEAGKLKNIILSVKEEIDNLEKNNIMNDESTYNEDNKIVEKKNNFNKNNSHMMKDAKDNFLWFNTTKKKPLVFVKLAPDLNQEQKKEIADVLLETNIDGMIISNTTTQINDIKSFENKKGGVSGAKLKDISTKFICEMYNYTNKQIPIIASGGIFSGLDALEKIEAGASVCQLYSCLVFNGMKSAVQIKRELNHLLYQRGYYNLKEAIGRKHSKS

Row | SMILES | z-score [1] | z-score [2] | z-score [3] | z-score [4] | z-score [5] | z-score [6] | z-score [7] | z-score [8] | z-score [9] | z-score [10] | z-score [11] | z-score [12] | z-score [13] | composite z-score [14] | z-score [15] | z-score [16] | z-score [17] | z-score [18] | z-score [19] | composite z-score [20]
1 | Cc1ccc(S[C@]2(C(=O)NCC(F)(F)F)CC(=O)N(C3CCCCC3)[C@@H]2c2ccc(CO)cc2I)cc1 | 0.335 | 0.66 | 0.133 | -2.65 | -1.91 | -0.807 | -0.482 (inactive) | -0.445 | 0.176 | 0.741 (inactive) | 0.04 | 0.108 (inactive) | 0.384 (inactive) | 0.0443 (inactive) | 0.201 (inactive) | -0.531 (inactive) | -0.0243 (inactive) | -0.223 (inactive) | -0.128 | -0.12
2 | O=C1OCC=C[C@H]2OC34C=CCN(Cc5ccccc5)C(=O)[C@H]3N(CCCCCCO)C(=O)[C@@H]4[C@@H]12 (stereo not given in full) | 0.131 | 0.98 | -0.246 | 1.62 | 0.659 | -0.1 | -0.173 (inactive) | -0.822 | -0.566 | 0.776 (inactive) | 1.07 | -0.296 (inactive) | 1.59 (inactive) | -1.65 (inactive) | 0.0683 (inactive) | -0.739 (inactive) | 0.693 (inactive) | 0.415 (inactive) | 0.517 | 0.052
3 | CN(C)CCCNC(=O)[C@@]1(c2ccc([N+](=O)[O-])cc2)CC(=O)N(CC23CC4CC(CC(C4)C2)C3)[C@@H]1c1ccc(CO)cc1I | -4.27 | -0.0899 | -5.25 | -3.97 | -4.15 | -2.77 | 1.94 (inactive) | -0.913 | -2.37 | -7.13 (inactive) | -6.51 | -16.9 (active) | -9.05 (active) | -0.173 (inactive) | 0.277 (inactive) | -20.9 (active) | -1.46 (inactive) | -2.96 (inactive) | -6.63 | -0.0541
4 | O=C1NC(=O)C2C1C=CC(C(O)c1c(F)cccc1Cl)N2Nc1ccc(Cl)cc1Cl (stereo not given) | -2.11 | 0.0772 | -2.82 | -3.64 | -1.39 | -3.44 | -0.775 (inactive) | -1.06 | -1.46 | -2.22 (inactive) | -3.13 | -14.8 (active) | -2.21 (inactive) | 0.0047 (inactive) | 1.44 (inactive) | -1.12 (inactive) | -0.854 (inactive) | -1.44 (inactive) | -2.2 | 0.482
5 | COc1ccc(-c2nc(-c3ccccc3)c3c(c2C)CO[Si]3(C(C)C)C(C)C)cn1 | -0.0364 | -0.628 | -0.292 | -1.03 | -3.63 | -0.922 | -1.72 (inactive) | -0.443 | -0.294 | 1.95 (inactive) | 0.539 | 0.232 (inactive) | 0.151 (inactive) | 0.366 (inactive) | 1.35 (inactive) | -0.278 (inactive) | -0.512 (inactive) | -0.329 (inactive) | -0.82 | -0.0943
6 | COc1cc2c(cc1OC)CN(C(=O)[C@@H]1[C@H]3C(=O)O[C@H](c4ccccc4)[C@H](c4ccccc4)N3[C@H](c3ccc(OCCO)cc3)[C@@]13C(=O)Nc1ccccc13)CC2 | 1.47 | 1.04 | 1.35 | 0.48 | 0.834 | -0.221 | 0.876 (inactive) | -0.592 | -1.17 | 0.319 (inactive) | -0.44 | 1.39 (inactive) | -1.54 (inactive) | -1.09 (inactive) | 3.15 (inactive) | 4.05 (inactive) | 0.144 (inactive) | 0.919 (inactive) | -0.0976 | -0.0763
7 | O=C1C=C(c2ccccc2)C(=O)c2ccc([C@H]3Oc4ccccc4S(=O)(=O)N4CCC[C@@H]34)cc21 | -0.309 | -0.319 | -1.07 | -3.23 | -4.03 | -3.82 | -1.83 (inactive) | -1.23 | -2.69 | -0.602 (inactive) | -0.337 | -18.1 (active) | -8.07 (active) | -5.82 (inactive) | 0.649 (inactive) | -0.801 (inactive) | 1.81 (inactive) | 0.587 (inactive) | -5.86 | -0.31
8 | C=C(COC)C(=O)CC[C@@H](OC(=O)c1cccnc1)c1ccc(OCCO)cc1 | -0.1 | -0.486 | -0.419 | -2.55 | -1.29 | -1.89 | 0.42 (inactive) | 0.829 | -0.374 | -0.284 (inactive) | 0.379 | -16 (active) | 0.556 (inactive) | -3.49 (inactive) | 0.178 (inactive) | -0.499 (inactive) | 0.864 (inactive) | 0.441 (inactive) | 0.221 | -0.184
